Compound activity deposited in PubChem BioAssay by National Center for Advancing Translational Sciences (NCATS).
Rows were chosen to be rich in hits. Some 2.4% of all compounds tested hit in one or more screens of this group.
Pol beta inh: DNA polymerase beta (human) inhibition; Potency, µM (titrated, usually from 114 µM), for inactives: at the highest dose activity change, negative = inhibition, hits mostly inhibitors; Pol beta primer extension/strand displacement, fluorescence kinetic; AID 485314; P06746; actives 1.3% (n = 340,000); also: % is scaled to controls: 0 for no effect and ±100 for the full control effect
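Kinetic readout of DNA synthesis with strand displacement by Pol beta. Compound and 10 nM enzyme sit 15 min at room temperature; 50 nM substrate starts the reaction, read immediately and at 10 min.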
POLK inh: inhibitors of human DNA polymerase kappa; purified Pol kappa, fluorescent DNA synthesis assay, 10 min; Potency, µM (titrated, usually from 107 µM), for inactives: at the top dose activity, negative = inhibition, actives largely listed as inhibitors; actives 0.53% (n = 400,000); also: % is scaled to controls: 0 for no effect and ±100 for the full control effect
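Fluorescent qHTS in 1536-well format: enzyme (10 nM) and compound sat 15 min at room temperature before 50 nM substrate (final) was added. Signal taken at 0 and 10 min; no-enzyme buffer wells were negative controls.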
FEN1 inh: inhibitors of human flap endonuclease 1; P39748; Recombinant FEN1 flap cleavage, fluorescence, 15 min; Potency, µM (series often up to 114 µM), for the others: at the top dose activity change, negative = inhibition, actives largely listed as inhibitors; actives 0.35% (n = 390,000); AID 588795; also: % is scaled to controls: 0 for no effect and ±100 for the full control effect; nearly all actives have a fitted effect of over 65% in size
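In this screen, 50 nM flap DNA substrate was added to 10 nM FEN1 pretreated with compound for 15 min at room temperature; cleavage was followed with reads at 0 and 15 min, and Hill fitting gave concentration–response parameters.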
WRN helicase inh: WRN helicase (human) inhibition; Q14191; WRN helicase unwinding, fluorescent forked duplex, kinetic; Potency, µM (highest dose often 114 µM), inactives show at the highest dose activity change, negative = inhibition, usual class: inhibitors; actives 0.46% (n = 360,000); also: % is scaled to controls: 0 for no effect and ±100 for the full control effect; nearly all actives have a fitted effect of over 55% in size
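Kinetic red-fluorescence monitoring (525/598 nm) tracks WRN helicase activity after 100 nM fluorophore-quencher forked duplex and 2 mM ATP are added to 20 nM enzyme pretreated 15 min at room temperature with compound.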
Pol eta inh: blocks human DNA polymerase eta activity | recombinant Pol eta, fluorescent DNA replication assay | Q9Y253 | Potency, µM (top dose mostly 114 µM), for the others: at the highest dose activity change, negative = inhibition, most hits filed as inhibitors | actives 1.2% (n = 390,000); also: % is scaled to controls: 0 for no effect and ±100 for the full control effect
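Pol eta (10 nM) was preincubated with compounds for 15 min at room temperature, after which fluorescent replication substrate (50 nM final) was added to start the reaction. Fluorescence was read kinetically at 0 and 10 min.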
POLI inh: inhibitors of human DNA polymerase iota. Q9UNA4. Potency, µM (titrated, usually from 115 µM), without a hit: at the top dose activity, negative = inhibition, hits mostly inhibitors. actives 1% (n = 390,000). Pol iota fluorescent replication assay, 10 min
Target sequence (Q9UNA4 whole entry, looked up): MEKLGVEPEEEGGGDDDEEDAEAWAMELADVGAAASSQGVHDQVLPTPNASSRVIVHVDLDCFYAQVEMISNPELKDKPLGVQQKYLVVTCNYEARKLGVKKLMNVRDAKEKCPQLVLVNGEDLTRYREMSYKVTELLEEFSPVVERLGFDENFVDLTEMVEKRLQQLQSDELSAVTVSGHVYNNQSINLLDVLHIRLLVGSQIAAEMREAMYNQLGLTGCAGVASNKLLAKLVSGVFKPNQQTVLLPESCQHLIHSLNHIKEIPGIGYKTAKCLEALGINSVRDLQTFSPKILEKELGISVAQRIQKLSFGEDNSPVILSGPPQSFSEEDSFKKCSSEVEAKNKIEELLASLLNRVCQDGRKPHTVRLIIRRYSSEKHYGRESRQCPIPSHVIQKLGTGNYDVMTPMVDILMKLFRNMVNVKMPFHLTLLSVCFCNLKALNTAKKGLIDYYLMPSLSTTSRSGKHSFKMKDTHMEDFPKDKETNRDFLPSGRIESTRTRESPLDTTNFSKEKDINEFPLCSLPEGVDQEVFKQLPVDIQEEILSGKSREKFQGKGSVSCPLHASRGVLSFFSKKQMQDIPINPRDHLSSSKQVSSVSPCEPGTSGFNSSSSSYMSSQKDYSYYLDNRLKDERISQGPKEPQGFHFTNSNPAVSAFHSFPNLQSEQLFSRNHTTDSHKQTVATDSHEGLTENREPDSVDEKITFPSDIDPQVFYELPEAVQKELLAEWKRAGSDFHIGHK
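Fluorescent replication assay read twice, at 0 min and 10 min after adding 50 nM (final) substrate. Enzyme (10 nM) and compounds were first incubated 15 min at room temperature; enzyme-free buffer wells were negative controls.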
Active calls of the source: *; ? = inconclusive; nt = no result given; ! = not confirmed by another sample; [ ] = remark or other dose. Calls follow the shape of the dose curve; as a rule, active = well fitted curve in the direction sought with a large enough effect; inconclusive = small, poorly fitted or top-dose-only effect, or another doubt; inactive = no such curve, though single readings can be large; an effect the other way counts as inactive or inconclusive. Potency is read from the fitted curve at half-maximal effect.

SMILES | Pol beta inh | POLK inh | FEN1 inh | WRN helicase inh | Pol eta inh | POLI inh
COC(=O)CCC(=O)OC1(C)C(=O)C2=CN(Cc3ccc(OC)cc3)C(c3ccc(OC)cc3)=CC2=C(Br)C1=O (configuration not stated) | nt | -12.4% | -21.2% | 1.9% | -6.0% | 81.3%
Clc1nssc1=Nc1ccc(Br)cc1 | 49.3% | -4.5% | -19.9% | 39.8µM* | 2.2% | 121.0%
Cc1cc(C2C(C#N)=C(N)OC3=C2C(=O)CCC3)c(C)s1 (configuration not stated) | 21.9% | -4.5% | -5.6% | -0.9% | 11.8% | 9.2%
COc1cc(-c2ccc3oc(-c4ccsc4)cc(=O)c3c2)cc(OC)c1OC | nt | -2.8% | 7.7% | -2.5% | -24.5% | -0.1%
C#Cc1ccc([C@@H]2C=C(C(=O)OCC=C)O[C@H](OCCCCO)C2)cc1 | 17.8µM* | ? | ? | -20.2% | ? | ?
Cc1ccc(CNC(=O)CCc2nnc3ccc(N4CCC5(CC4)OCCO5)nn23)cc1 | 14.4% | 79.4µM* | -7.2% | 4.0%[11.6 µM] | -13.2% | ?
N#Cc1cccc(N=c2ssnc2Cl)c1 | 1.2% | -4.2% | 1.7% | 25.1µM* | -16.9% | 69.9%
O=C(CSc1cccc2cccnc12)N/N=C/c1cccc(O)c1 | -9.6% | -23.6% | 14.8% | -1.8% | 7.5% | -8.1%
CC1(C)Cc2c(C#N)c(N)sc(=S)c2CS1 | 13.6% | -12.6% | -12.0% | ? | ? | ?
Clc1ccc(-c2ccc(-c3nn4c(-c5ccco5)nnc4s3)o2)cc1 | nt | -21.7% | -22.7% | ? | 79.4µM* | ?
CCCC(CCC(=O)Nc1cc([N+](=O)[O-])ccc1O)C(=O)O (configuration not stated) | 22.4µM* | -14.7% | 1.3% | -5.1% | 4.7% | -11.0%
O=C(OCc1nnc(-c2ccc([N+](=O)[O-])cc2)o1)C1CC(=O)N(CCc2ccccc2)C1 (configuration not stated) | nt | -14.2% | 3.3% | -29.5% | ? | 79.4µM*
O=C(CSc1nnc(CNC(=O)c2c(F)cccc2F)o1)NCc1ccco1 | 25.1µM* | -29.3% | 0.4% | ? | ? | ?
Cc1cc([C@](C)(N)C(=O)O)ccc1P(=O)(O)O | nt | -3.8%[19.4 µM] | nt | nt | nt | nt
COc1ccc2cc(C(=O)NCc3ccco3)c(=Nc3ccc(C(=O)O)cc3)oc2c1 | 20.0% | -4.7% | ? | -8.6% | 89.1µM* | -10.1%
CCOC(=O)c1c(NC(=O)c2cc(=O)c3cc(C)ccc3o2)sc2c1CCCC2 | -0.9% | -22.7% | 3.7% | nt | -21.7% | 34.4%
Cc1cccc(C(=O)NCc2ccco2)c1 | 56.2µM* | -41.6% | -1.6% | -2.1%[11.6 µM] | ? | ?
Cc1csc(SCC(=O)Nc2sc3c(c2C#N)CCC3)n1 | 20µM* | -28.7% | 0.4% | -20.5% | ? | ?
COc1ccc2[nH]c3c(NCc4ccco4)ncnc3c2c1 | ? | -22.4% | ? | -34.4% | ? | 79.4µM*!
CC1CC(Nc2cccc(O)c2)=CC(=O)O1 (configuration not stated) | 7.9% | -2.0% | -0.4% | 2.0% | -10.4% | -6.7%
NNc1ccccc1C(F)(F)F | 20µM* | -2.7% | -9.4% | ? | 4.2% | 69.0%
COc1ccc(-c2[nH]c(-c3ccccc3)nc2SCC(=O)NCc2ccco2)cc1OC | 39.8µM* | -24.1% | -9.7% | -16.8% | ? | ?
COc1cccc(C(=O)c2cn(CC(=O)NCc3ccco3)c3nc(C)ccc3c2=O)c1 | ? | 89.1µM* | 8.2% | ? | 39.8µM* | 22.4µM*
O=C(O)CN1C(=O)/C(=C\c2ccccc2OCc2ccccc2)SC1=S | nt | nt | nt | -7.7% | 79.4µM* | nt
O=C1CCC[C@@H]2CC(NCc3ccc(Cl)c(Cl)c3)C[C@@H]3CCN1[C@H]23 (some centres not stated) | nt | -13.8%[60.1 µM] | nt | nt | nt | nt
